# Assay outcomes from PubChem BioAssay.
# GDH-TPI counter = GDH-TPI coupling enzyme inhibitors, primary screen, artefact control for M. tuberculosis FBA inhibitor project, biochemical, absorbance, full deck; GDH-TPI coupled enzyme counterscreen, NADH absorbance; inhibition, % at 4.8 µM; actives 1.2% (n = 360,000); in the data active = inhibition above about 30%;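 also: 0% = DMSO wells and 100% = wells lacking the enzyme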
# PrPC surface inh = inhibitors of human cell surface prion protein PrPC, primary screen, cell-based, TR-FRET | AID 720596, 2013 | TR-FRET read-out | actives 0.43% (n = 370,000) | Major prion protein (Homo sapiens), P04156 | inhibition, % at 13.8 µM; in the data active = inhibition above about 24%; also: 0% = median of the test wells and 100% = reference compound wells
# BJeLR lethal = MLPCN primary cell-based screen for lethality selective to Ras in HRASV12 cells; AID 1554, 2009; inhibition, % (test concentration not listed); actives 0.17% (n = 300,000); BJeLR (HRASV12) viability, CellTiter-Glo ATP luminescence, 48 h; in the data active = inhibition above about 50%; inconclusive = no clear call, values can overlap the other calls
# PrP 5UTR inh = inhibition of PrP 5' UTR reporter expression; cell-based PrP 5' UTR mRNA reporter, plate reader; inhibition, % (no concentration beside the values); actives 0.35% (n = 340,000); in the data active = inhibition above about 52%; also: 0 = median of the neutral control wells
# Mtb FBA inh = Mtb FBA enzyme inhibitors, primary screen, biochemical, fluorescence, strain H37Rv | purified M. tuberculosis FBA, fluorescence read-out | inhibition, % at 1 µM | actives 2.3% (n = 360,000); in the data active = inhibition above about 27%;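 also: 0% = vehicle and 100% = reference inhibitor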
# Target sequence (P9WQA3 whole entry, looked up): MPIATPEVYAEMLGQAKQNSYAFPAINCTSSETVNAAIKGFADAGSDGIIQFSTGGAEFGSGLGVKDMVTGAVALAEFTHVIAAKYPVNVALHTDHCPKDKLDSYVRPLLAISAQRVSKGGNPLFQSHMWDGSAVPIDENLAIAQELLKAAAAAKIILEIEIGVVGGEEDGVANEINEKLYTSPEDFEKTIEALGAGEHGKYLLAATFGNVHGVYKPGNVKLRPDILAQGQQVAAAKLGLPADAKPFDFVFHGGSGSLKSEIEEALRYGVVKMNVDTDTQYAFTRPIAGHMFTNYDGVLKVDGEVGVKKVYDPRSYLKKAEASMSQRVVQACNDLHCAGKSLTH
# PfHsp40 rescue = rescue of yeast from PfHsp40 toxicity, primary screen, S. cerevisiae, ATP luminescence; S. cerevisiae expressing PfHsp40, growth rescue; growth rescue, % at 12.5 µM; actives 0.68% (n = 340,000); AID 504582, 2011; in the data active = growth rescue above about 28%, passing the limit was not always enough; inconclusive = no clear call, values can overlap the other calls;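 also: yeast W303a lacking pdr1 and pdr3 grown in galactose medium; growth measured after three days at 30 °C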
# * = called active by the depositor; ? = inconclusive; / = no result shown; + = active, no number. Rows were chosen to be rich in hits. Some 4.5% of all compounds tested hit in one or more screens of this group.
SMILES,GDH-TPI counter,PrPC surface inh,BJeLR lethal,PrP 5UTR inh,Mtb FBA inh,PfHsp40 rescue
O=S1(=O)c2ccc(N3CCCC3)cc2Oc2ccccc2CN1Cc1cn(Cc2cccc(C(F)(F)F)c2)nn1,/,5,/,/,/,/
O=C(Cn1cc(C(=O)c2ccco2)c2ccccc21)Nc1ccccc1,34*,10,0,-6,-3,0
CN(C)S(=O)(=O)c1cccc(NC(=O)COC(=O)c2ccc([N+](=O)[O-])o2)c1,3,-12,6,-15,-2,-1
O=C(O)c1ccc(-c2ccc(/C=N/Nc3ccc([N+](=O)[O-])cc3)o2)cc1,52*,0,16,-46,-18,1
C/C(=N\NC(=O)c1cc2ccccc2cc1O)c1cc2ccccc2o1,60*,1,7,-18,-3,1
c1ccc(CC2CCN(Cc3ccccn3)CC2)cc1,-9,0,19,-15,3,50*
CN(C)S(=O)(=O)c1cccc(NC(=S)N/N=C/c2ccc(O)c(O)c2O)c1,32*,6,4,-19,-5,-1
CN(C)/C=N/c1ncc(C(=O)c2ccc(-c3ccccc3)cc2)s1,34*,3,-1,-13,-1,1
COc1ccc(/C=C/C(=O)NC(=S)Nc2ccc(S(=O)(=O)Nc3ccc(OC)nn3)cc2)cc1,39*,5,-22,-12,0,0
COc1ccccc1-c1nc(C#N)c(N2CC(C)CC(C)C2)o1 (centres undefined),3,1,2,-21,23,0
CCN(C[C@H]1N[C@@](CC)(C(=O)OC)[C@H]2C(=O)N(Cc3ccccc3)C(=O)[C@@H]12)C(=O)C1CCCCC1,9,1,/,-9,0,0
C/C(=N\NC(=O)c1ccccc1)c1ccc(N2CCOCC2)cc1,31*,-4,-4,-13,-10,0
O=C(CN1CCN(c2cccc(Cl)c2)CC1)c1ccc(O)cc1O,31*,5,-1,-20,1,-1
COc1cccc(N/C=C(\C#N)c2ccc(OCCCF)cc2)c1,33*,3,0,-40,2,4
Cn1c(CNc2ccc(Cl)cc2)nnc1SCc1ccccc1,0,7,-4,-1,-4,143*
COc1ccccc1NS(=O)(=O)c1ccc(N/N=C/c2ccccc2OCC(=O)O)c([N+](=O)[O-])c1,35*,-13,3,-18,-6,1
COc1cccc(NC(=O)C(=O)c2cn(CC(=O)N3CCCC3)c3ccccc23)c1,31*,-6,18,-20,-1,2
Cc1ccc2cc(-c3noc(C4CCCCC4)n3)c(=O)[nH]c2c1,3,5,2,-8,1,1
COc1cccc(-c2csc(NC3OC(=O)c4c3ccc(OC)c4OC)n2)c1 (centres undefined),-7,-3,8,/,2,/
C=CCNC(=O)c1onc(CSc2ccccc2)c1C(=O)O,3,-3,-2,-23,-2,0
CC1=CS/C(=C(/C#N)C(=O)NCc2ccco2)N1c1ccccc1,51*,3,11,34,-1,-1
CC(=O)Nc1cccc(NC(=O)Cc2cccs2)c1,13,0,9,-7,0,1
O=C(Nc1ncc2c(n1)-c1ccccc1OC2)c1cccc([N+](=O)[O-])c1,1,7,-4,1,12,11
CC(=O)C(C(C)=O)c1c(Cl)c(O)c(O)c2c(C(=O)c3ccccc3)coc12,19,14,-3,-1,0,51*
Cc1ccc2c([N+](=O)[O-])cccc2n1,5,-2,-8,-12,-1,-1
SMILES,GDH-TPI counter,PrPC surface inh,BJeLR lethal,PrP 5UTR inh,Mtb FBA inh,PfHsp40 rescue
CCCCN1C=C(C(=O)OC)C(c2ccccc2C(F)(F)F)C(C(=O)OC)=C1,3,6,3,-11,14,0
Cc1ccc(NCC(=O)N/N=C/c2cccn2C)cc1,35*,2,-3,-15,0,0
Cc1ccc(S(=O)(=O)c2cc3c(=O)n4ccccc4nc3n(C3CCCC3)c2=N)cc1,11,4,7,16,5,0
CCC1=NN(C(=O)c2ccccc2O)C(O)(c2ccccc2)C1 (centres undefined),16,-5,14,2,3,83*
CCCCNS(=O)(=O)/C=C/c1ccccc1CNC(=O)OC(C)(C)C,/,7,/,/,/,/
CC1(C(=O)OCC(=O)Nc2ccc3ccccc3c2)CC1(Cl)Cl (centres undefined),6,18,0,-18,0,46*
CCc1ccc(N(CC(=O)Nc2ccccc2C(=O)N2CCCC2)S(C)(=O)=O)cc1,6,-6,-1,-10,1,1
Cc1ccc(C)c(/C=C/C(=O)c2ccccc(=O)c2O)c1,23,4,37,7,-3,224*
